Assay results as given in article PMC7862700, “An all-to-all approach to the identification of sequence-specific readers for epigenetic DNA modifications on cytosine”.

What was measured:
Assay in all cases: DAPPL (digital affinity profiling via proximity ligation, sequencing); 10 mM Tris-HCl pH 7.5, 50 mM NaCl, 1 mM DTT, 4% glycerol, room temperature, 30 min; GST-TFs on glutathione beads, 16-mer random dsDNA library, 0.1% formaldehyde crosslink after washing; high values mean tight binding
FLI1 = biological target: T1, FLI1 (Homo sapiens, UniProt Q01543 1-452); settings: protein: recombinant; tags: N-terminal GST; dsDNA, one strand shown
T1 sequence: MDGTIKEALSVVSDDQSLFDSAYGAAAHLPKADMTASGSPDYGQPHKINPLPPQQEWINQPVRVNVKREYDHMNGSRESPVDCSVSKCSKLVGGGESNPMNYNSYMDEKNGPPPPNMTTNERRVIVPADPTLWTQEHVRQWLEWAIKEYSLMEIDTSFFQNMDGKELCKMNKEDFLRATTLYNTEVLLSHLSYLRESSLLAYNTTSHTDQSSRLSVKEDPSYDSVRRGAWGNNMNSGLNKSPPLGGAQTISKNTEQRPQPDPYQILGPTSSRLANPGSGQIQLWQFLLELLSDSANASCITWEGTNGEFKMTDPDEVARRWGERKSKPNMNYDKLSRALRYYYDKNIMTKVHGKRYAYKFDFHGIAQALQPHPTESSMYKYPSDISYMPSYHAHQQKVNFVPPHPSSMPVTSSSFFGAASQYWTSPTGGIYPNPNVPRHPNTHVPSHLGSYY
Outline: (§1)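 Binding signal is defined as a hexamer's read frequency for one factor over its frequency for the tag-only sample. To obtain reads, GST-fused human transcription factors were expressed in yeast, captured on glutathione beads, barcoded with DNA and pooled with that sample. Pools met 200 nmole of a 16-mer random double-stranded DNA library in Tris/NaCl/DTT/glycerol buffer for 30 min at room temperature before washing, 0.1% formaldehyde crosslinking, proximity ligation (BsaI/T4 ligase, 1 h, 37 °C), PCR and Illumina NextSeq500 sequencing.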

ELK1 = biological target: T2, ELK1 (Homo sapiens, UniProt P19419 1-428); settings: protein: recombinant; tags: N-terminal GST; dsDNA, one strand shown
T2 sequence: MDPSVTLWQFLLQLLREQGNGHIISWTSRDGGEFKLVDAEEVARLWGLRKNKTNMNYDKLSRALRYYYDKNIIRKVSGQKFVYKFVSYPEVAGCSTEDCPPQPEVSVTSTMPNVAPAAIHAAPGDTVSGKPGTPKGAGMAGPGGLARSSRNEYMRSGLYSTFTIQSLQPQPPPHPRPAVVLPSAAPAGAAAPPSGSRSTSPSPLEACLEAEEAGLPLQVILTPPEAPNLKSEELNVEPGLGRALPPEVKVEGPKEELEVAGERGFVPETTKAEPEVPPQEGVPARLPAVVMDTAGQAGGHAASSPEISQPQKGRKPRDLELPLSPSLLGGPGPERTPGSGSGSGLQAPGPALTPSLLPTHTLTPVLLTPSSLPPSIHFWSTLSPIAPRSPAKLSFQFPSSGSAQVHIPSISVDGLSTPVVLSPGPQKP
Outline: as §1

GABPA = biological target: T3, GABPA (Homo sapiens, UniProt Q06546 1-454); settings: protein: recombinant; tags: N-terminal GST; dsDNA, one strand shown
T3 sequence: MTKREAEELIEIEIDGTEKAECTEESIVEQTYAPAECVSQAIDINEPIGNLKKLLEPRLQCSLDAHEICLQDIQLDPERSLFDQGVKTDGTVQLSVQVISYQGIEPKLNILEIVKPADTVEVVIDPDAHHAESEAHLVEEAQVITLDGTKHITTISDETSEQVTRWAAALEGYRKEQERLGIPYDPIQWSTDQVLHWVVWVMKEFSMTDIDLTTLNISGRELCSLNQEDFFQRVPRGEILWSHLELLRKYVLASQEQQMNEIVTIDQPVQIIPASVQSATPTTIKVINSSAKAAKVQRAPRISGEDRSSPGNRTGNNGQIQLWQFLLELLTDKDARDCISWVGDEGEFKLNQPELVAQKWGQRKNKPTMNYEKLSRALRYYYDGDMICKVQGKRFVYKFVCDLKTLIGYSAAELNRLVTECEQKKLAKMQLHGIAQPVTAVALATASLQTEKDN
Outline: as §1

ERG = biological target: T4, ERG (Homo sapiens, UniProt P11308 1-479); settings: protein: recombinant; tags: N-terminal GST; dsDNA, one strand shown
T4 sequence: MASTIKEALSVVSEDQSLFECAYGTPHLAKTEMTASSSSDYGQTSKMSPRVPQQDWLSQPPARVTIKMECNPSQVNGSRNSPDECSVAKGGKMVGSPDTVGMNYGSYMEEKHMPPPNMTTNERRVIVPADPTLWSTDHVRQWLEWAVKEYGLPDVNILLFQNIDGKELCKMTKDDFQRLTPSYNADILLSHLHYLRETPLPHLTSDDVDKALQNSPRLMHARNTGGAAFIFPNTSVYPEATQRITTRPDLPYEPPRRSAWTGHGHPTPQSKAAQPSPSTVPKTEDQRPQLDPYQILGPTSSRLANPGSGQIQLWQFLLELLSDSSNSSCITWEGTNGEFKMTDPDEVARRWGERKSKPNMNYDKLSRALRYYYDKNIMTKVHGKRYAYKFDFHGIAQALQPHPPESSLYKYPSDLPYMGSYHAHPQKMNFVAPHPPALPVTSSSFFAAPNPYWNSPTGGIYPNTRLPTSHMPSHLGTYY
Outline: as §1

ELF1 = ELF1 (Homo sapiens, UniProt P32519 1-619); settings: protein: recombinant; tags: N-terminal GST; dsDNA, one strand shown
Chain of ELF1 (P32519 whole entry): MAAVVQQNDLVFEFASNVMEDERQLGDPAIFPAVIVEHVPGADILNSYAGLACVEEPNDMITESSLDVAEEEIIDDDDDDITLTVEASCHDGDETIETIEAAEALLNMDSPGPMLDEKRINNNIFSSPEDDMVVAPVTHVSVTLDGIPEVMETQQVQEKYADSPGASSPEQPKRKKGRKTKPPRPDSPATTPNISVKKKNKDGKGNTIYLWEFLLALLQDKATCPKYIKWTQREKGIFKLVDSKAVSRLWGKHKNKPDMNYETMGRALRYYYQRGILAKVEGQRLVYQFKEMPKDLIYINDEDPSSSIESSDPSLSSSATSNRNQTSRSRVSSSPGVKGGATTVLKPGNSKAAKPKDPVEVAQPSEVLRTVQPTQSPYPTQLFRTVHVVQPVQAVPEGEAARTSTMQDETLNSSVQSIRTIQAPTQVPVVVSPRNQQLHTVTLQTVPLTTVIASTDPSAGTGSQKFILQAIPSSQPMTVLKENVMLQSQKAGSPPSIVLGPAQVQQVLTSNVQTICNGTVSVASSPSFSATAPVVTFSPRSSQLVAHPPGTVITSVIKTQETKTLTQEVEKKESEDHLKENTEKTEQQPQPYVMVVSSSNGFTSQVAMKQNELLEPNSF
Outline: as §1

EHF = biological target: T5, EHF (Homo sapiens, UniProt Q9NZC4 1-300); settings: protein: recombinant; tags: N-terminal GST; dsDNA, one strand shown
T5 sequence: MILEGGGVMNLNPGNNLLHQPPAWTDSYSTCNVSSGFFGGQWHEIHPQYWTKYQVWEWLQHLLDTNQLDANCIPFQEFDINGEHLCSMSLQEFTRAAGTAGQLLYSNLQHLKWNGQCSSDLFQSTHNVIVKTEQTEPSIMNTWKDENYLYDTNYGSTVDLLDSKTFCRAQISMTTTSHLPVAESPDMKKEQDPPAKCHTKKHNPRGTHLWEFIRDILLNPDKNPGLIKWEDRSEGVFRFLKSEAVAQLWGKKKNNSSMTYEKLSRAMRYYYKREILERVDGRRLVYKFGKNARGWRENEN
Outline: as §1

SPI1 = SPI1 (Homo sapiens, UniProt P17947 1-270); settings: protein: recombinant; tags: N-terminal GST; dsDNA, one strand shown
Outline: as §1

SPIB = SPIB (Homo sapiens, UniProt Q01892 1-262); settings: protein: recombinant; tags: N-terminal GST; dsDNA, one strand shown
Chain of SPIB (Q01892 whole entry): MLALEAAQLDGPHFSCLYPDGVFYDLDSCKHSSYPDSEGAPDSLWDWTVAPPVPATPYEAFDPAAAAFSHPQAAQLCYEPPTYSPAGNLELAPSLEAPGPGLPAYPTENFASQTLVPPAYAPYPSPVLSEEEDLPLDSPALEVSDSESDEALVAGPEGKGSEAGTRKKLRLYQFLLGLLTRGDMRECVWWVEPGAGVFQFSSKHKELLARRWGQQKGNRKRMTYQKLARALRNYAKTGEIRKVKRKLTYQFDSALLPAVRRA
Outline: as §1

ELK3 = biological target: T6, ELK3 (Homo sapiens, UniProt P41970 1-407); settings: protein: recombinant; tags: N-terminal GST; dsDNA, one strand shown
T6 sequence: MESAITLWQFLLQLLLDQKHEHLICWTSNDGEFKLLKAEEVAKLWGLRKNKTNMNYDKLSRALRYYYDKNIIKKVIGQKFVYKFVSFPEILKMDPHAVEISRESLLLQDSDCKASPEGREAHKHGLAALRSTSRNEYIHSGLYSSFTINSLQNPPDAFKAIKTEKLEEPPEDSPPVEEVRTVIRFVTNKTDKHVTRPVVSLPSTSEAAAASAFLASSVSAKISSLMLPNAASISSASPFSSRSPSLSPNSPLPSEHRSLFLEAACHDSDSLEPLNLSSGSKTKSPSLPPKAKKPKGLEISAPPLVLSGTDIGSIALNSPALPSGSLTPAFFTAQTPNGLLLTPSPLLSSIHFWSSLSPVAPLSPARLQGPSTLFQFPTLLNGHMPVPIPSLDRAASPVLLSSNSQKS
Outline: as §1

FEV = biological target: T7, FEV (Homo sapiens, UniProt Q99581 1-238); settings: protein: recombinant; tags: N-terminal GST; dsDNA, one strand shown
T7 sequence: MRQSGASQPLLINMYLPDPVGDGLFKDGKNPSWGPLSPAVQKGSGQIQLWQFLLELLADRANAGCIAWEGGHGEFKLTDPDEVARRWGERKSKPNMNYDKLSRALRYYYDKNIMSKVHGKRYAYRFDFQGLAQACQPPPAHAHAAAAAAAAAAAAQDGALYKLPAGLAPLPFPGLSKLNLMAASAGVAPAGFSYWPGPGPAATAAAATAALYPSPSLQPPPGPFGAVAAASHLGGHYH
Outline: as §1

ETV5 = ETV5 (Homo sapiens, UniProt P41161 1-510); settings: protein: recombinant; tags: N-terminal GST; dsDNA, one strand shown
Chain of ETV5 (P41161 whole entry): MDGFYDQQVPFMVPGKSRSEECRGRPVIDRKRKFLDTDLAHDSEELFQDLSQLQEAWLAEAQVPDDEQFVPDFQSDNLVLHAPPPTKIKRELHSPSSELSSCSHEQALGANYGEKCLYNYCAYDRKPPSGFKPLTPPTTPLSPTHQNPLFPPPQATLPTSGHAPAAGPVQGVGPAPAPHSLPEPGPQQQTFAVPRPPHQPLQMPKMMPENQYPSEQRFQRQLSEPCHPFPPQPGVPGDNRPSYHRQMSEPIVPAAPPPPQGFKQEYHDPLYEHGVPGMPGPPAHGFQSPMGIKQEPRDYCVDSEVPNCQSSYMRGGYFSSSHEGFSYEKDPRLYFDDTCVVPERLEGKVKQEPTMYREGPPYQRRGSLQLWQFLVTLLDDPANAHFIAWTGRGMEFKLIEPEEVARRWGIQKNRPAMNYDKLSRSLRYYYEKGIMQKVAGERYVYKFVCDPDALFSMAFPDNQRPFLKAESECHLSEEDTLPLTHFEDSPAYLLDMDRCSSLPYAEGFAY
Outline: as §1

HSF1 = HSF1 (Homo sapiens, UniProt Q00613 1-529); settings: protein: recombinant; tags: N-terminal GST; chain copies: 3; dsDNA, one strand shown
Chain of HSF1 (Q00613 whole entry): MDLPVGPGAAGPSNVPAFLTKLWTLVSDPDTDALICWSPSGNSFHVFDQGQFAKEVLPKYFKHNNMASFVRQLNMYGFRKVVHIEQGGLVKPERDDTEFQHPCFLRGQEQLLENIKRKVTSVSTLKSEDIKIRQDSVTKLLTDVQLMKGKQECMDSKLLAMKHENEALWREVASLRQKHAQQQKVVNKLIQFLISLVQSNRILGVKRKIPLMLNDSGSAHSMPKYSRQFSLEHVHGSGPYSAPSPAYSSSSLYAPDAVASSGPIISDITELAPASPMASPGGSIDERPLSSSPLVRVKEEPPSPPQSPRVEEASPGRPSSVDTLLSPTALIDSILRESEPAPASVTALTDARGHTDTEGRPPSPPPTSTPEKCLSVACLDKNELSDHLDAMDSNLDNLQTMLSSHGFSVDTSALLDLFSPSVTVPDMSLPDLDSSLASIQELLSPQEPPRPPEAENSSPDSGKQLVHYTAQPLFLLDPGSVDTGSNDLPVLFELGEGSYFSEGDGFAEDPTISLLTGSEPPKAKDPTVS
Outline: as §1

SPIC = biological target: T8, SPIC (Homo sapiens, UniProt Q8N5J4 1-248); settings: protein: recombinant; tags: N-terminal GST; dsDNA, one strand shown
T8 sequence: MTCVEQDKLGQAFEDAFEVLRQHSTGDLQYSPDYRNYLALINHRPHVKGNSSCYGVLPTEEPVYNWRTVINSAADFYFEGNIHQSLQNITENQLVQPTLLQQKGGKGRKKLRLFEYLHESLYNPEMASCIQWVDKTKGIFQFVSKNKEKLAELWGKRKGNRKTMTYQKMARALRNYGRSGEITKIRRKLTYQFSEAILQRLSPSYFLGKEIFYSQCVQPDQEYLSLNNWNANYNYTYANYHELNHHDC
Outline: as §1

ELF4 = ELF4 (Homo sapiens, UniProt Q99607 1-663); settings: protein: recombinant; tags: N-terminal GST; dsDNA, one strand shown
Chain of ELF4 (Q99607 whole entry): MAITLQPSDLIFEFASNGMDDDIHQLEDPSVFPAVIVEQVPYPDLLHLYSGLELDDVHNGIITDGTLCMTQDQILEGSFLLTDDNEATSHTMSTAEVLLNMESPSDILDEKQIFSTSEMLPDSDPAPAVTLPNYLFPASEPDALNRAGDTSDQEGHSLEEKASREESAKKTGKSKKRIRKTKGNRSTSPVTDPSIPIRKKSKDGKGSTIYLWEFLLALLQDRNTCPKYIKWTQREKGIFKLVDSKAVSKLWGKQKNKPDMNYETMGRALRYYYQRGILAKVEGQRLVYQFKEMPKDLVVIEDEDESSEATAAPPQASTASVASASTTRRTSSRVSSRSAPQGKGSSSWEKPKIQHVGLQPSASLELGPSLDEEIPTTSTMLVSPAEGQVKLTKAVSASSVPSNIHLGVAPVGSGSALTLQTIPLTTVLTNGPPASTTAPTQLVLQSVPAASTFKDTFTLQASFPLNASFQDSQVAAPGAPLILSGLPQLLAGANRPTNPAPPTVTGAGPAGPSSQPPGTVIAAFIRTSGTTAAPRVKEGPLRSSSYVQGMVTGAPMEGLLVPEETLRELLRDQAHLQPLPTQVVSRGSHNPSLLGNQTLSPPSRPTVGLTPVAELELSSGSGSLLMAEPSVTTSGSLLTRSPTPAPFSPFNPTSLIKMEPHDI
Outline: as §1

ELK4 = biological target: T9, ELK4 (Homo sapiens, UniProt P28324-2 1-405); settings: protein: recombinant; tags: N-terminal GST; dsDNA, one strand shown
T9 sequence: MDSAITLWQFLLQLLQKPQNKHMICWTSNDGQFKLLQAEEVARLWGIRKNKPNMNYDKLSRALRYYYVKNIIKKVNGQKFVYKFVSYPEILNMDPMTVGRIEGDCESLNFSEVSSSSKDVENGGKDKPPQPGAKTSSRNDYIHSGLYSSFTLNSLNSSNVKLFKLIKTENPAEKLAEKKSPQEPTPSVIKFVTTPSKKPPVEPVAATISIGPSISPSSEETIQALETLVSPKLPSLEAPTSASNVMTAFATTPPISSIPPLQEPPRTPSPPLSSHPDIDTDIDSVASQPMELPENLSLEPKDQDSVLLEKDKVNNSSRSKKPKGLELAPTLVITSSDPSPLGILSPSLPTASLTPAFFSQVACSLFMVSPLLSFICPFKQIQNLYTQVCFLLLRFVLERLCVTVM
Outline: as §1

ETV2 = biological target: T10, ETV2 (Homo sapiens, UniProt O00321 1-342); settings: protein: recombinant; tags: N-terminal GST; dsDNA, one strand shown
T10 sequence: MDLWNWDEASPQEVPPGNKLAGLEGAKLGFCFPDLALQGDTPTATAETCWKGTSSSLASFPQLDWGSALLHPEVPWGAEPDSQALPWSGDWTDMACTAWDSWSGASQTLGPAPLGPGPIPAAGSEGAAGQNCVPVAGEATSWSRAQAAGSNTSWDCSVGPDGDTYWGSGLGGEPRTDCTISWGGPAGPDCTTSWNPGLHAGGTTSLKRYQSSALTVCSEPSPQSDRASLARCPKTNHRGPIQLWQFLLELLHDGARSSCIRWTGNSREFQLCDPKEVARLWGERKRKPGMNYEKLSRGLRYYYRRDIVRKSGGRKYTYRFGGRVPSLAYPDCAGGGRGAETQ
Outline: as §1

ELF3 = biological target: T11, ELF3 (Homo sapiens, UniProt P78545 1-371); settings: protein: recombinant; tags: N-terminal GST; dsDNA, one strand shown
T11 sequence: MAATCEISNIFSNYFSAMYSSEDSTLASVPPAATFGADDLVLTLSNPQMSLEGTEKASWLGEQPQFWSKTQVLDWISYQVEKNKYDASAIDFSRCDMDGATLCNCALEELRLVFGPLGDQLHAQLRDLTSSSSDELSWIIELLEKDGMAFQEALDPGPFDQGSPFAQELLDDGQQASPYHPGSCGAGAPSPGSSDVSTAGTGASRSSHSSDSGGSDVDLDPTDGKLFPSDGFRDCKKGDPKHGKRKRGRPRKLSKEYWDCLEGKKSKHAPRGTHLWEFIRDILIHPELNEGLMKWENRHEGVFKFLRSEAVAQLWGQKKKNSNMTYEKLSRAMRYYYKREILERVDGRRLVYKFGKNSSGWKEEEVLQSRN
Outline: as §1

CRX = CRX (Homo sapiens, UniProt O43186 1-299); settings: protein: recombinant; tags: N-terminal GST; dsDNA, one strand shown
Chain of CRX (O43186 whole entry): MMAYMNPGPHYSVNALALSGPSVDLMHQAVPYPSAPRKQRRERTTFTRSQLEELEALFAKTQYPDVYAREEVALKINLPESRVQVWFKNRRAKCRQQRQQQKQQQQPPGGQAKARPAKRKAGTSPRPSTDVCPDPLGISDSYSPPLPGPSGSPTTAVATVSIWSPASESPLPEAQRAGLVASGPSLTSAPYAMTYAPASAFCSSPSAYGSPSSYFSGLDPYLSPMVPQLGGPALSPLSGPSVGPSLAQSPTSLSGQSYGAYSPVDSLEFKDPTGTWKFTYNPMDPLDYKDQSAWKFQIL
Outline: as §1

ETV1 = ETV1 (Homo sapiens, UniProt P50549 1-477); settings: protein: recombinant; tags: N-terminal GST; dsDNA, one strand shown
Chain of ETV1 (P50549 whole entry): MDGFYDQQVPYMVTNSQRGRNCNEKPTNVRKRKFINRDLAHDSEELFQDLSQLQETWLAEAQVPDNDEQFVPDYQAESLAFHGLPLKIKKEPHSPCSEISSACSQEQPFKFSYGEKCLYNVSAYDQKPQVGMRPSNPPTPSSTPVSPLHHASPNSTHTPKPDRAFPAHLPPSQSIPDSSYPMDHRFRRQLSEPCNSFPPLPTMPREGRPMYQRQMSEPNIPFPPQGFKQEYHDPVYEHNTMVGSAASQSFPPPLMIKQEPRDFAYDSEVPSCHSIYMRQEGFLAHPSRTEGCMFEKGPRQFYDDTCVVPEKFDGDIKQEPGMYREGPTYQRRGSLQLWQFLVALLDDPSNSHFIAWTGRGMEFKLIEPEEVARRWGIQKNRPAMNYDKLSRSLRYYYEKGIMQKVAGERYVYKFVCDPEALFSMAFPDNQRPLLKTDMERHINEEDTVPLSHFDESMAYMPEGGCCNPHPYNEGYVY
Outline: as §1

Sequence: TCTACT
- binding signal (FLI1): 1.27 fold enrichment (6-mer frequency, TF over GST control)
- binding signal (ELK1): 1.37 fold enrichment (6-mer frequency, TF over GST control)
- binding signal (GABPA): 1.43 fold enrichment (6-mer frequency, TF over GST control)
- binding signal (ERG): 1.32 fold enrichment (6-mer frequency, TF over GST control)
- binding signal (ELF1): 1.35 fold enrichment (6-mer frequency, TF over GST control)
- binding signal (EHF): 1.35 fold enrichment (6-mer frequency, TF over GST control)
- binding signal (SPI1): 1.42 fold enrichment (6-mer frequency, TF over GST control)
- binding signal (SPIB): 1.42 fold enrichment (6-mer frequency, TF over GST control)
- binding signal (ELK3): 1.28 fold enrichment (6-mer frequency, TF over GST control)
- binding signal (FEV): 1.39 fold enrichment (6-mer frequency, TF over GST control)
- binding signal (ETV5): 1.39 fold enrichment (6-mer frequency, TF over GST control)
- binding signal (HSF1): 1.51 fold enrichment (6-mer frequency, TF over GST control)
- binding signal (SPIC): 1.51 fold enrichment (6-mer frequency, TF over GST control)
- binding signal (ELF4): 1.34 fold enrichment (6-mer frequency, TF over GST control)
- binding signal (ELK4): 1.27 fold enrichment (6-mer frequency, TF over GST control)
- binding signal (ETV2): 1.31 fold enrichment (6-mer frequency, TF over GST control)
- binding signal (ELF3): 1.38 fold enrichment (6-mer frequency, TF over GST control)
- binding signal (CRX): 1.45 fold enrichment (6-mer frequency, TF over GST control)
- binding signal (ETV1): 1.47 fold enrichment (6-mer frequency, TF over GST control)
